Experimental data published in PubChem BioAssay.
Where “and” joins values, the source holds several entries; their conditions need not be identical. Equal entries are not always repeated. Calls of active or inactive are those of the source.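 The calls were made as follows, unless noted: active = inhibition at or above 50% relative to wild type and mutant plate controls; inactive = inhibition below 50%.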

What was measured:
[1] = reduction of polyQ htt aggregates in cells – imaging, exon1htt(103Q)mCFP cells, high-content imaging, primary screen (AID 483;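 active = visual image review flags a hit and inhibition of aggregation exceeds 20%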;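 also: compound exposure lasted 3 days before fixation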;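 as to nuclei count: percent of the per-plate median nuclei count of sample wells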); conditions: exon1htt(103Q)mCFP cell line, aggregate imaging, at 2 µM; inhibition of aggregation: stronger effect = higher value; nuclei count: measured here: cell count, toxicity
[2] = endothelial E-selectin expression blockers – imaging, HUVEC, immunofluorescence, MLSMR starter and 10KST1 sets, primary screen (AID 487;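 active = visually confirmed hit in the image check and inhibition above 20%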;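 as to inhibition: signal is fraction of cell area covered by stained E-selectin grains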;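 as to nuclei count: 100% = median nuclei count of all wells on the same plate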); conditions: HUVEC TNFalpha-induced E-selectin immunofluorescence imaging, at 2 µM; inhibition: stronger effect = higher value; nuclei count: measured here: cell number, toxicity
[3] = Primary imaging screen for DUSP6 inhibitors that restore phospho-Erk in transfected HeLa cells, chemical complementation (AID 609;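 active = compounds giving at least 50% inhibition in the cell-based MKP-3 phosphatase rescue imaging test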;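 as to inhibition: phospho-Erk level distribution per well compared with pooled transfected vehicle control wells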); conditions: HeLa MKP-3 transfected, phospho-Erk imaging KS statistic, at 10 µM, cells stimulated with TPA for 15 min
[4] = target: Dual specificity protein phosphatase 6 (Homo sapiens) (UniProt Q16828); assay: as above; conditions: HeLa MKP-3 transfected, phospho-Erk imaging KS statistic; at 10 µM; stronger effect = higher value; cells stimulated with TPA for 15 min
Chain of Dual specificity protein phosphatase 6 (Homo sapiens) (Q16828 whole entry, looked up): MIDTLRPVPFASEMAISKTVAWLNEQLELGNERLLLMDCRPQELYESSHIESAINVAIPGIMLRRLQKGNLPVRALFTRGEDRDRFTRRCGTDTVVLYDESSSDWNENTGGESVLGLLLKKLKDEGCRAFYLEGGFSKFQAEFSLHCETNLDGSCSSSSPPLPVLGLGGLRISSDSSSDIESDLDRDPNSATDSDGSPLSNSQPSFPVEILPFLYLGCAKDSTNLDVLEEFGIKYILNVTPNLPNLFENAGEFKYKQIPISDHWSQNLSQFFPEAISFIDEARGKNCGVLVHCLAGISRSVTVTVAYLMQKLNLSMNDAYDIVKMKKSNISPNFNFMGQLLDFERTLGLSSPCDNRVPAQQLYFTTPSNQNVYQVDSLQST

[5] = target: Voltage-gated potassium channel subunit beta-2 (Rattus norvegicus) (UniProt P62483); assay: inhibitors of rat Kvbeta2 reductase activity – biochemical, NADPH fluorescence, primary screen (AID 622;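 active = fluorescence slope higher than the sample average by over 3 SD, cut at about -0.22 in these data, passing the limit was not always enough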;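 also: slope of raw intensity against log time taken from 70 to 1610 s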); conditions: recombinant KvBeta, 4-cyanobenzaldehyde reduction, at 10 µM, stronger effect = higher value
Chain of Voltage-gated potassium channel subunit beta-2 (Rattus norvegicus) (P62483 whole entry, looked up): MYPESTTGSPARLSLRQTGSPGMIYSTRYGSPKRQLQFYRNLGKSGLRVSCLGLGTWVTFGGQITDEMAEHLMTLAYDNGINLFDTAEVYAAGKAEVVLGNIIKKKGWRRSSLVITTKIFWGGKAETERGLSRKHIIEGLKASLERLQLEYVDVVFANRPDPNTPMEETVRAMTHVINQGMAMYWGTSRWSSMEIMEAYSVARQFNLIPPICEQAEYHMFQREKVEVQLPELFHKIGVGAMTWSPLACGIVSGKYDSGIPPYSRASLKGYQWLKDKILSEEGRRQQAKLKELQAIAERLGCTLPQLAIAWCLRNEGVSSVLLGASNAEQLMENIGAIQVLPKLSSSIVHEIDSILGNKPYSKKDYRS

[6] = target: Voltage-gated potassium channel subunit beta-2 (Rattus norvegicus) (UniProt P62483); assay: enhancers of rat Kvbeta2 NADPH turnover – biochemical, NADPH fluorescence, primary screen (AID 623;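 active = NADPH fluorescence slope more negative than the mean of all samples by about 3 SD, 99.7% confidence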;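 also: fluorescence intensity change per second fitted from 20 to 320 s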); conditions: Recombinant KvBeta, NADPH fluorescence decrease slope, 10 min; at 10 µM; stronger effect = lower value
[7] = target: Alpha-2C adrenergic receptor (Homo sapiens) (UniProt P18825); assay: compounds altering alpha2C-coupled GIRK flux – cell-based, HEK293 alpha2C/GIRK1/2, thallium flux, primary screen (AID 624;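 active = fluorescence slope after compound addition differing from the mean of all screened samples at 99.7% confidence, in either direction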;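 also: slope of fluorescence ratio to pre-addition baseline per second over 15 to 24 s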); conditions: thallium flux BTC fluorescence, at 10 µM, actives lie on both sides
Chain of Alpha-2C adrenergic receptor (Homo sapiens) (P18825 whole entry, looked up): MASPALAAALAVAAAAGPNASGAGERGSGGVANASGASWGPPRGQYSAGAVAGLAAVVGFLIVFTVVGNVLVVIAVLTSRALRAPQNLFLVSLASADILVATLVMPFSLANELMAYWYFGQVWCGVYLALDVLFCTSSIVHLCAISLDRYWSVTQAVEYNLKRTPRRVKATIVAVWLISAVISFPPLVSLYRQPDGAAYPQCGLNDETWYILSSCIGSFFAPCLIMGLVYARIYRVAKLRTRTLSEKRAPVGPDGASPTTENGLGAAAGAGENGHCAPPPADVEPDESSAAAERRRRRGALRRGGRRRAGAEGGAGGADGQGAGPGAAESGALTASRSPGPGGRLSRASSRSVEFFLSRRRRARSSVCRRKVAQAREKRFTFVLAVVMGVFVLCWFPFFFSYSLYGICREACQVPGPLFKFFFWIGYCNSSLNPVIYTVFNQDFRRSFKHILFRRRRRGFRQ

[8] = inhibitors of larval lipid processing in zebrafish, primary screen, whole organism, PED6 fluorescence, gall bladder and intestine (AID 686;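 active = a full or partial loss of lipid-probe fluorescence in the fish gall bladder, intestine or both, judged by eye; inactive = no fluorescence loss, or compound toxic to the fish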;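 also: larvae 5 to 7 days old with five fish per well; signal comes from phospholipase A2 cleavage of quenched PED6 carried via bile; overnight exposure to compound and PED6 before scoring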); conditions: Zebrafish larvae PED6 lipid processing, fluorescence scoring; screened at 20 µM (by protocol)
[9] = loss of swimming-algae plug formation – whole organism, Chlamydomonas reinhardtii, WT vs cilia-less mutant, absorbance, 96-well, primary screen (AID 463189); conditions: Chlamydomonas reinhardtii gravitaxis, OD600 absorbance, 2 days; at 10 µM; stronger effect = higher value;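 also: 0% = wild type cc124 cells in DMSO and 100% = ciliumless bld1 mutant cells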
[10] = blockers of RIG-like receptor reporter activation – cell-based, Sendai virus stimulus, luciferase, 10K MLSCN set, TLR/RLR signaling modifier project, primary screen (AID 602276;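 active = inhibition at or above 50% at 10 µM; inactive = inhibition below 50%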;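 also: firefly luciferase from ISG56 promoter only with Renilla not read in this screen; 0% = Sendai virus plus DMSO and 100% = medium plus DMSO without virus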); conditions: HEK293 RL24 IRF3 luciferase reporter, at 10 µM, stronger effect = higher value
[11] = TLR3 IRF3 reporter activation blockers – cell-based, poly I:C stimulus, luciferase, 10K MLSCN set, primary screen (AID 602277;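 active = inhibition of the reporter signal at or above 50%; inactive = inhibition below 50%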); conditions: HEK293-TLR3 RL24 IRF3 luciferase reporter, at 10 µM, stronger effect = higher value
[12] = target: Muscarinic acetylcholine receptor M4 (Homo sapiens) (UniProt P08173); assay: M4-linked GIRK flux change, two-sided – cell-based, HEK293 M4/GIRK, thallium flux, BTC-AM, M4 allosteric agonist project, primary screen (AID 625;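 active = fluorescence slope after compound addition differing from the mean of all tested samples at 99.7% confidence, mostly higher but some lower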;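 also: thallium influx through GIRK channels coupled to M4 in HEK293 cells with BTC-AM dye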); conditions: at 10 µM, actives lie on both sides
Chain of Muscarinic acetylcholine receptor M4 (Homo sapiens) (P08173 whole entry, looked up): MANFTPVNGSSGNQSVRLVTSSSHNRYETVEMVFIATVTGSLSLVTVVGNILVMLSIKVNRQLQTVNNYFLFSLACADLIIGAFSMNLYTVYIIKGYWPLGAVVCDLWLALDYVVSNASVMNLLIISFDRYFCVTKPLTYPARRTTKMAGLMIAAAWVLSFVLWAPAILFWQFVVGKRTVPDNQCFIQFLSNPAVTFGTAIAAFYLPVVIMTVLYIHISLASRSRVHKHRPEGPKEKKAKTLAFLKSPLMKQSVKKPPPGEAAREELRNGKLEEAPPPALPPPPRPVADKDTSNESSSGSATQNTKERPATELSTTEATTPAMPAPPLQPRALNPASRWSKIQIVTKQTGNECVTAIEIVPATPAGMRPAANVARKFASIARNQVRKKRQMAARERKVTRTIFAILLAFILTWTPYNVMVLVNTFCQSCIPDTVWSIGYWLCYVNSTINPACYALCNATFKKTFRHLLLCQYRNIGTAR

[13] = measured here: cell density z-score
[14] = measured here: nuclear c-Myc green intensity z-score
[15] = measured here: nuclear pErk red intensity z-score, stronger effect = higher value

| SMILES | inhibition of aggregation [1] | nuclei count [1] [%] | inhibition [2] | nuclei count [2] | z-score [3, 13] | z-score [3, 14] | z-score [3, 15] | inhibition [4] | fluorescence slope [5] | NADPH fluorescence slope [6] | slope [7] | outcome [8] | inhibition [9] | inhibition [10] | inhibition [11] | fluorescence slope [12] |
| --- | --- | --- | --- | --- | --- | --- | --- | --- | --- | --- | --- | --- | --- | --- | --- | --- |
| COc1ccc(CN(CCN(C)C)c2ccccn2)cc1 | -1.2% (inactive) | 105 | -37.9% (inactive) | 113% | -0.442 | -0.558 | 1.54 | 3.45% (inactive) | -0.507 (inactive) | 9.4e-06 (inactive) | 0.00533 (inactive) | inactive | 3.64% (inactive) and 20.5% (inactive) | 16.8% (inactive) | 30.1% (inactive) | – |
| O=c1[nH]c2ccccc2n1CCCN1CCN(C(c2ccccc2)c2ccccc2)CC1 | 0% (inactive) | 107 | -139% (inactive) | 123% | -0.406 | -0.951 | 1.42 | 1.48% (inactive) | -0.492 (inactive) | 1.6e-07 (inactive) | 0.00471 (inactive) | inactive | 0.779% (inactive) and 19.8% (inactive) | 18.3% (inactive) | 35.4% (inactive) | – |
| CC(=O)OCC1=C(C(=O)O)N2C(=O)[C@@H](NC(=O)Cc3cccs3)[C@H]2SC1 | -14.4% (inactive) | 85.4 | -35% (inactive) | 116% | -0.65 | -0.0505 | -0.555 | 17.3% (inactive) | -0.429 (inactive) | -5.9e-05 (inactive) | 0.00483 (inactive) | inactive | 7.69% (inactive) and 18.3% (inactive) | 10.9% (inactive) | 35.2% (inactive) | – |
| C1COC(NC(C2CC2)C2CC2)=N1 | 19% (inactive) | 109 | -91.3% (inactive) | 116% | -0.996 | 0.285 | -0.338 | 25.7% (inactive) | -0.468 (inactive) | -4.8e-05 (inactive) | 0.00489 (inactive) | – | 2.12% (inactive) and 18.6% (inactive) | -6% (inactive) | 20.5% (inactive) | – |
| Oc1c(I)cc(Cl)c2cccnc12 | -1.7% (inactive) | 76.8 | -52% (inactive) | 108% | -0.367 | 0.593 | -0.324 | 23.4% (inactive) | -0.459 (inactive) | -3.6e-05 (inactive) | 0.00439 (inactive) | inactive | -0.595% (inactive) | 0.651% (inactive) | 31.6% (inactive) | – |
| Cc1cc(C(C)(C)C)c(O)c(C)c1CC1=NCCN1 | 2.2% (inactive) | 87.4 | -50.7% (inactive) | 134% | 0.182 | 0.896 | -0.366 | -2.29% (inactive) | -0.367 (inactive) | -2.8e-05 (inactive) | 0.00482 (inactive) | inactive | 6.18% (inactive) and -2.62% (inactive) | 16.9% (inactive) | 24.3% (inactive) | – |
| CC(C)NCC(O)COc1ccc(CC(N)=O)cc1 (stereo not given) | -3.8% (inactive) | 97.3 | -96.5% (inactive) | 135% | -1.26 | -0.177 | -0.441 | -2.46% (inactive) | -0.47 (inactive) | 1.8e-05 (inactive) | 0.00481 (inactive) | inactive | -6.18% (inactive) and -8.19% (inactive) | -12.5% (inactive) | -8.56% (inactive) | – |
| COc1cc(NS(=O)(=O)c2ccc(N)cc2)ncn1 | 15.6% (inactive) | 100 | -87.8% (inactive) and -123% (inactive) | 109% and 156% | -0.758 and -0.797 | -0.381 and 0.601 | 1.83 and 0.0867 | 12.4% (inactive) and -1.98% (inactive) | -0.448 (inactive) and -0.477 (inactive) | -8.5e-05 (inactive) and -7.6e-05 (inactive) | 0.00452 (inactive) | inactive | 15.5% (inactive) and 12.3% (inactive) | 6.56% (inactive) | 32.2% (inactive) | 0.00587 (inactive) |
| CC(C)(C)NC[C@H](O)COc1nsnc1N1CCOCC1 | -13.8% (inactive) | 102 | -120% (inactive) | 119% | -0.0639 | -0.39 | 1.55 | -10.4% (inactive) | -0.502 (inactive) | -5e-06 (inactive) | 0.00458 (inactive) | inactive | -10.5% (inactive) | 6.87% (inactive) | 46.4% (inactive) | – |
| CC(C)C[C@H]1C(=O)N2CCC[C@H]2[C@]2(O)O[C@](NC(=O)[C@@H]3C=C4c5cccc6[nH]c(Br)c(c56)CC4N(C)C3)(C(C)C)C(=O)N12 (stereo not given in full) | -4% (inactive) | 96.5 | -74.8% (inactive) | 122% | -0.747 | -0.999 | 0.764 | 5.42% (inactive) | -0.523 (inactive) | 8.6e-06 (inactive) | 0.00416 (inactive) | inactive | -11.5% (inactive) | 7.85% (inactive) | 5.12% (inactive) | – |
| CC1(C)S[C@@H]2[C@H](NC(=O)Cc3ccccc3)C(=O)N2[C@H]1C(=O)O | 9.3% (inactive) | 68.8 | -6% (inactive) | 104% | 1.44 | -1.24 | -1.04 | 5.79% (inactive) | -0.496 (inactive) | -5.4e-05 (inactive) | 0.00416 (inactive) | inactive | 4.14% (inactive) | 20.3% (inactive) | 37.6% (inactive) | – |
| COC(=O)Nc1nc2ccc(C(=O)c3ccccc3)cc2[nH]1 | -1.2% (inactive) | 34.6 | -48.7% (inactive) | 112% | 1.8 | -0.197 | -0.901 | 21.2% (inactive) | -0.437 (inactive) | -9.9e-05 (inactive) | 0.0038 (inactive) | inactive | -3.25% (inactive) | 17.6% (inactive) | 46.8% (inactive) | – |
| COc1cc(C2C(C#N)=C(N)Oc3cc(N)ccc32)cc(OC)c1OC (stereo not given) | -94.1% (inactive) | 1.6 | -83.7% (inactive) | 80.5% | 0.957 | -0.28 | -0.643 | 2.92% (inactive) | -0.434 (inactive) | 1e-06 (inactive) | 0.00523 (inactive) | inactive | 4.51% (inactive) | 46.4% (inactive) | 88.5% (active) | – |
| CN(C)CCCC1(c2ccc(F)cc2)OCc2cc(C#N)ccc21 (stereo not given) | -40.9% (inactive) | 103 | -57.3% (inactive) | 141% | -1.47 | -1.41 | 2.05 | -9.66% (inactive) | -0.453 (inactive) | 1.8e-06 (inactive) | 0.00413 (inactive) | inactive | 8.33% (inactive) and 1.25% (inactive) | 1.82% (inactive) | 18.9% (inactive) | – |
| CCc1cccc2c3c([nH]c12)C(CC)(CC(=O)O)OCC3 (stereo not given) | 3.6% (inactive) | 111 | -122% (inactive) | 126% | -0.0395 | 0.0959 | -0.905 | -0.493% (inactive) | -0.442 (inactive) | -6.2e-05 (inactive) | 0.00464 (inactive) | inactive | -6.89% (inactive) and 27.4% (inactive) | 10.1% (inactive) | 33.6% (inactive) | – |
| CCc1nc(N)nc(N)c1-c1ccc(Cl)cc1 | -35.2% (inactive) | 76.3 | -93.1% (inactive) | 108% | -1.21 | 2.44 | -0.22 | 12.4% (inactive) | -0.503 (inactive) | 1.5e-05 (inactive) | 0.00459 (inactive) | inactive | 37.1% (inactive) | 18.7% (inactive) | -1.71% (inactive) | – |
| O=C1CCc2cc(OCCCCc3nnnn3C3CCCCC3)ccc2N1 | 14.7% (inactive) | 106 | -114% (inactive) | 136% | 0.404 | -0.117 | -0.524 | 27.1% (inactive) | -0.456 (inactive) | -6.4e-05 (inactive) | 0.00334 (inactive) | inactive | 3.02% (inactive) and 2.15% (inactive) | -3.33% (inactive) | 20.5% (inactive) | – |
| O=c1[nH]c(=O)n([C@H]2C[C@H](O)[C@@H](CO)O2)cc1F | -11.9% (inactive) | 10.3 | -47% (inactive) | 116% | 0.0804 | 0.765 | -0.71 | 3.59% (inactive) | -0.533 (inactive) | -5.3e-05 (inactive) | 0.00542 (inactive) | inactive | -13.9% (inactive) | -38.5% (inactive) | 15.4% (inactive) | – |
| CC(=O)N[C@@H](CS)C(=O)O | 7.3% (inactive) | 104 | -49.2% (inactive) | 120% | 0.131 | -1.67 | 0.657 | 1.48% (inactive) | -0.543 (inactive) | -3.7e-05 (inactive) | 0.0055 (inactive) | inactive | 3.13% (inactive) and -2.25% (inactive) | 11.9% (inactive) | 21% (inactive) | – |
| O=c1c(O)c(-c2ccc(O)cc2O)oc2cc(O)cc(O)c12 | 2.1% (inactive) | 102 | 3% (inactive) | 114% | -0.466 | 0.679 | 0.0465 | -0.493% (inactive) | -0.439 (inactive) | -0.000116 (inactive) | 0.00575 (inactive) | inactive | 8.46% (inactive) and 17% (inactive) | 11.8% (inactive) | 29.6% (inactive) | – |
